# Measured values taken from PubChem BioAssay (NCATS).
# Unmarked numbers belong to inactive results. Inconclusive results are not listed. Activity calls are given as the source filed them. Unless noted, the call rests on the fitted dose curve; in most records, active means well fitted curve in the direction sought with a large enough effect; inconclusive means small, poorly fitted or top-dose-only effect, or another doubt; inactive means no such curve, though single readings can be large; an effect the other way counts as inactive or inconclusive.
# Target: Thyrotropin receptor (Homo sapiens) (UniProt P16473)
# Experiment: qHTS Assay for Antagonists of the Thyroid Stimulating Hormone Receptor (AID 488980); further: 0% is about no effect
# Conditions: TSHR-expressing cells, cAMP antagonist read-out; series mostly up to 57.5 µM; activity, negative = inhibition: at the top concentration
# Method in brief: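 Readout is cAMP by HTRF competition between cellular cAMP and cAMP-d2 for a cryptate-labelled antibody. Antagonism was assessed in TSHR-transfected HEK293 cells stimulated with 4 nM TSH (EC80, final) in the presence of RO 20-1724.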
# Sequence of Thyrotropin receptor (Homo sapiens) (P16473 whole entry, looked up): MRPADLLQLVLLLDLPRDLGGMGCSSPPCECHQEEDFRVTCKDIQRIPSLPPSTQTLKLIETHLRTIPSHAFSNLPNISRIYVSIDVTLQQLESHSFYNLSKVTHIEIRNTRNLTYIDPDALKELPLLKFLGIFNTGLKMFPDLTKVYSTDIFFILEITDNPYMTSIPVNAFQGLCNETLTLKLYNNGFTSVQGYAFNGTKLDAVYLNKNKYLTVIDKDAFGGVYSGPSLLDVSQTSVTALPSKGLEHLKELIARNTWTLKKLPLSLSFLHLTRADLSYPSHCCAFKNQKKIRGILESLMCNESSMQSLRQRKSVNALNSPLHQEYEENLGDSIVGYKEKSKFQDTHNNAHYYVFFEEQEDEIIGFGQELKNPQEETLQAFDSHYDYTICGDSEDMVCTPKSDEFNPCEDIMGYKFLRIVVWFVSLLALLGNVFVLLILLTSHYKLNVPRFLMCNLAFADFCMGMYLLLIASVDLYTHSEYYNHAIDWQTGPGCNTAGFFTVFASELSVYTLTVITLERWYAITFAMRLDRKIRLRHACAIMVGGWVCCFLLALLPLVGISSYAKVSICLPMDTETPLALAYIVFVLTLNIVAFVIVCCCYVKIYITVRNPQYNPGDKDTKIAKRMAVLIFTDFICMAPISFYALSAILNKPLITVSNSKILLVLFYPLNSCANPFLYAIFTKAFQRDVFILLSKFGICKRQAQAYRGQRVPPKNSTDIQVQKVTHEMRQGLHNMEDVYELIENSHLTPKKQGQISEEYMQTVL
row,SMILES,"activity, negative = inhibition"
1,CC(C)[C@@]1(NC(=O)[C@@H]2C[C@@H]3c4cccc5[nH]cc(c45)C[C@H]3N(C)C2)O[C@@]2(O)C3CCCN3C(=O)[C@H](Cc3ccccc3)N2C1=O (stereo not given in full),-2.21%
2,C[C@]12CC[C@H](O)CC1=CCC1C2CC[C@]2(C)C(=O)CC[C@@H]12 (stereo not given in full),-0.219%
3,CCCN1CCc2cccc3c2C1Cc1ccc(O)c(O)c1-3 (stereo not given),-1.35%

# Target: ATP-dependent 6-phosphofructokinase (Trypanosoma brucei brucei) (UniProt O15648)
# Experiment: qHTS Assay to Find Inhibitors of T. brucei phosphofructokinase: hit validation (AID 492961);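 further: luminescence reports ADP formed as PFK phosphorylates fructose-6-phosphate with ATP; on the % scale 0 is the no-effect control and ±100 the full control effect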
# Conditions: T. brucei PFK, ADP-Glo luminescence; series mostly up to 51.4 µM; activity change, negative = inhibition: at the top concentration
# Method in brief: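 Percent activity derived from corrected luminescence, normalized between 0x and 1x enzyme controls, then fitted to concentration-response curves. Conditions: 1.25 nM PFK, 0.1 mM ATP, 0.5 mM F6P, 45 min RT.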
# Sequence of ATP-dependent 6-phosphofructokinase (Trypanosoma brucei brucei) (O15648 whole entry, looked up): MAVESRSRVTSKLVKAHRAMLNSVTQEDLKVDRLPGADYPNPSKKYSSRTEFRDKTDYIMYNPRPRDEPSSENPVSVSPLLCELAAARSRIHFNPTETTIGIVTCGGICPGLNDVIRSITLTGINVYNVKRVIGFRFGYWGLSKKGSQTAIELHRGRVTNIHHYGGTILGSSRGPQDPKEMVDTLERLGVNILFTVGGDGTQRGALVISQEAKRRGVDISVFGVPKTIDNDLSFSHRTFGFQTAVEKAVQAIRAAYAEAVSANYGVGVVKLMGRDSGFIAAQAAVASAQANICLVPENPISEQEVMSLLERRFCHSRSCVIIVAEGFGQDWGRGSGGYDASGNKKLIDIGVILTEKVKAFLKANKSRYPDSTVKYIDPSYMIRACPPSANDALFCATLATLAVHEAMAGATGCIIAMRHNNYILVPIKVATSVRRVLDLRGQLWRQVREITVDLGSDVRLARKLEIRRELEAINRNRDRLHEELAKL
SMILES,Potency,"activity change, negative = inhibition"
C[N+]1([O-])[C@@H]2CC(OC(=O)[C@@H](CO)c3ccccc3)C[C@@H]1[C@H]1O[C@H]12 (stereo not given in full),inactive,
C[C@]12CC[C@H](O)CC1=CCC1C2CC[C@]2(C)C(=O)CC[C@@H]12 (stereo not given in full),,-2.28%
ClC1=C(Cl)C2(Cl)C3C4CC(C5OC45)C3C1(Cl)C2(Cl)Cl (stereo not given),,-12.9%
CCNC[C@H](O)c1cccc(O)c1,,-4.14% [at 24.3 µM]

# Target: Thyrotropin-releasing hormone receptor (Homo sapiens) (UniProt P34981)
# Experiment: qHTS for Small Molecule Agonists and Allosteric Enhancers of Human TRH Receptor: Validation Screen for Agonists (AID 493127;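 active means calcium activation more than 3 SD above the typical response in the agonist read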; further: 0% is about no effect)
# Conditions: TRH receptor agonist cell assay; at 2 µM; hits give high values
# Method in brief: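 TRHR cells loaded with fluo-8 calcium dye; FDSS kinetic fluorescence (Ex 480/Em 530) read at 1 s/cycle after 23 nL compound addition. Agonist-mode calcium response recorded before the 10 nM TRH (EC20) addition.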
# Sequence of Thyrotropin-releasing hormone receptor (Homo sapiens) (P34981 whole entry, looked up): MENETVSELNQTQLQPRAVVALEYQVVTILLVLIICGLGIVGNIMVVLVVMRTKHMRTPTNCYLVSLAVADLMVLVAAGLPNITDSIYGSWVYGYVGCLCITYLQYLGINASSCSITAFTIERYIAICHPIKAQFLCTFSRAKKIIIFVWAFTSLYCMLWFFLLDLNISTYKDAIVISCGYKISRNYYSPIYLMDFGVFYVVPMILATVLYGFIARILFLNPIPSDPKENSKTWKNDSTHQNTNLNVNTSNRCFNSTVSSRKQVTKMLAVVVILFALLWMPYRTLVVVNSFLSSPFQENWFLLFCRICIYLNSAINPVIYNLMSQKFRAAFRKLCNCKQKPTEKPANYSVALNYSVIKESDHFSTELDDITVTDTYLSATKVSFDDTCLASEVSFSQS
row,SMILES,activation
1,CC(C)[C@@]1(NC(=O)[C@@H]2C[C@@H]3c4cccc5[nH]cc(c45)C[C@H]3N(C)C2)O[C@@]2(O)C3CCCN3C(=O)[C@H](Cc3ccccc3)N2C1=O (stereo not given in full),0.125%
2,C[C@]12CC[C@H](O)CC1=CCC1C2CC[C@]2(C)C(=O)CC[C@@H]12 (stereo not given in full),0.438%
3,CCCN1CCc2cccc3c2C1Cc1ccc(O)c(O)c1-3 (stereo not given),1.44%

# Target: Ubiquitin carboxyl-terminal hydrolase 1 (Homo sapiens) (UniProt O94782)
# Experiment: Inhibitors of USP1/UAF1: Pilot qHTS (AID 504865); further: nearly all actives have a fitted effect of over 35% in size; further: potency means the concentration at half of the fitted maximal effect;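 on activity change, negative = inhibition: rhodamine fluorescence freed from ubiquitin-rhodamine substrate followed over time; top concentration of the series differs between compounds; on the % scale 0 is the no-effect control and ±100 the full control effect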
# Conditions: purified USP1/UAF1, Ub-rhodamine cleavage fluorescence; series mostly up to 114 µM; activity change, negative = inhibition: at the top concentration
# Method in brief: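 In 50mM HEPES pH 7.8 containing 0.5mM EDTA, 1mM TCEP, 0.1 mg/ml BSA and 0.01% Tween-20, 1nM USP1/UAF1 is exposed to compound for 15 min, then Ub-Rho (150nM final) is added and fluorescence is read over time.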
# Sequence of Ubiquitin carboxyl-terminal hydrolase 1 (Homo sapiens) (O94782 whole entry, looked up): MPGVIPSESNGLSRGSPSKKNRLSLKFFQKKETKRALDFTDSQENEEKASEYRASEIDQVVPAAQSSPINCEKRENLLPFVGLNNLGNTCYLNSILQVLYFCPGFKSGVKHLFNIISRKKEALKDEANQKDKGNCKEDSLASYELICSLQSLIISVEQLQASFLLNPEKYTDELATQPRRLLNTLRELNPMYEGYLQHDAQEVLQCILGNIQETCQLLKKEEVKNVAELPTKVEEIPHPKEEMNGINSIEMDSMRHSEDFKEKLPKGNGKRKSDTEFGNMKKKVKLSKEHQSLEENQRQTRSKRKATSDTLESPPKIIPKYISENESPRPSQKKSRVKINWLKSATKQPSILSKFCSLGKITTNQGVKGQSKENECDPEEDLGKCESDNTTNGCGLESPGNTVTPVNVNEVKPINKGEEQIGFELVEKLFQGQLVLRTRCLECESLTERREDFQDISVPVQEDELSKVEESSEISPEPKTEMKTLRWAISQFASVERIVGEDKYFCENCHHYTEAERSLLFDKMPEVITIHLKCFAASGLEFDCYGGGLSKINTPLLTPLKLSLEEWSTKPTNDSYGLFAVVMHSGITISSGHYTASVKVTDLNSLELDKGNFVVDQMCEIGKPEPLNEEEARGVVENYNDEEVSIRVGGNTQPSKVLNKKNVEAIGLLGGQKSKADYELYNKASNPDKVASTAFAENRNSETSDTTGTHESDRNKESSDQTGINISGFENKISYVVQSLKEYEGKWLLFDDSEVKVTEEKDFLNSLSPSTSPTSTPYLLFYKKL
SMILES,"activity change, negative = inhibition",Potency
O=C(O)COc1ccc(Cl)cc1Cl,-2.26%,
O=C1C=CC(=O)c2c(O)cccc21,,8.91 µM (active)
ClC1=C(Cl)C2(Cl)C3C4C=CC(C4)C3C1(Cl)C2(Cl)Cl (stereo not given),-9.98%,
O=S1OCC2C(CO1)C1(Cl)C(Cl)=C(Cl)C2(Cl)C1(Cl)Cl (stereo not given),-17.5%,
c1ccc(N=Nc2ccccc2)cc1,-12.1%,
C[N+]1([O-])[C@@H]2CC(OC(=O)[C@@H](CO)c3ccccc3)C[C@@H]1[C@H]1O[C@H]12 (stereo not given in full),,inactive
CCOCN(C(=O)CCl)c1c(C)cccc1CC,-7.75%,
CNC(=O)O/N=C/C(C)(C)SC,-4.01%,
O=C1c2ccccc2-c2cccc3cccc1c23,-14.9%,
C[C@]12CC[C@H](O)CC1=CCC1C2CC[C@]2(C)C(=O)CC[C@@H]12 (stereo not given in full),-5.68%,
CCNc1nc(Cl)nc(NC(C)C)n1,0.434%,
COc1cc2c(cc1-c1cc3cc4ccoc4cc3oc1=O)OCO2,,50.1 µM (active)
C=CCc1ccc(OC)cc1,-3.5%,
ClC1=C(Cl)C2(Cl)C3C(Cl)C=CC3C1(Cl)C2(Cl)Cl (stereo not given),-13.3%,
C=CCc1ccc2c(c1)OCO2,-5.8%,
